Assay [1] can be described thus: compounds binding Alexa647 anti-His antibody – biochemical, small-molecule microarray, 635 nm fluorescence, artefact control for SMM control protein annotation, primary screen (AID 1128).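 Note: score merges feature fluorescence with signal-to-noise for each printed compound spot.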 The conditions noted are these: higher = more signal.
The test system of assay [2] is Human papillomavirus type 1a E7 protein (residues 1-88). The experiment in a line: HPV1a E7 small-molecule binders, primary screen, biochemical, small-molecule microarray, residues 1-88, 635 nm (AID 1129). The settings on record: small-molecule microarray binding, fluorescence 635 nm; higher = more signal.
In assay [3] the target is Focal adhesion kinase 1 (Homo sapiens) (UniProt Q05397). The experiment in a line: PTK2 protein binding on printed compound slides – biochemical, small-molecule microarray, 635/667 nm fluorescence, BSA, DTT, primary screen (AID 1130).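 Note: composite of spot emission at 667 nm and signal to noise over triplicate slides.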 The conditions noted are these: 635 nm fluorescence, higher = more signal.
Focal adhesion kinase 1 (Homo sapiens), sequence (Q05397 whole entry, looked up): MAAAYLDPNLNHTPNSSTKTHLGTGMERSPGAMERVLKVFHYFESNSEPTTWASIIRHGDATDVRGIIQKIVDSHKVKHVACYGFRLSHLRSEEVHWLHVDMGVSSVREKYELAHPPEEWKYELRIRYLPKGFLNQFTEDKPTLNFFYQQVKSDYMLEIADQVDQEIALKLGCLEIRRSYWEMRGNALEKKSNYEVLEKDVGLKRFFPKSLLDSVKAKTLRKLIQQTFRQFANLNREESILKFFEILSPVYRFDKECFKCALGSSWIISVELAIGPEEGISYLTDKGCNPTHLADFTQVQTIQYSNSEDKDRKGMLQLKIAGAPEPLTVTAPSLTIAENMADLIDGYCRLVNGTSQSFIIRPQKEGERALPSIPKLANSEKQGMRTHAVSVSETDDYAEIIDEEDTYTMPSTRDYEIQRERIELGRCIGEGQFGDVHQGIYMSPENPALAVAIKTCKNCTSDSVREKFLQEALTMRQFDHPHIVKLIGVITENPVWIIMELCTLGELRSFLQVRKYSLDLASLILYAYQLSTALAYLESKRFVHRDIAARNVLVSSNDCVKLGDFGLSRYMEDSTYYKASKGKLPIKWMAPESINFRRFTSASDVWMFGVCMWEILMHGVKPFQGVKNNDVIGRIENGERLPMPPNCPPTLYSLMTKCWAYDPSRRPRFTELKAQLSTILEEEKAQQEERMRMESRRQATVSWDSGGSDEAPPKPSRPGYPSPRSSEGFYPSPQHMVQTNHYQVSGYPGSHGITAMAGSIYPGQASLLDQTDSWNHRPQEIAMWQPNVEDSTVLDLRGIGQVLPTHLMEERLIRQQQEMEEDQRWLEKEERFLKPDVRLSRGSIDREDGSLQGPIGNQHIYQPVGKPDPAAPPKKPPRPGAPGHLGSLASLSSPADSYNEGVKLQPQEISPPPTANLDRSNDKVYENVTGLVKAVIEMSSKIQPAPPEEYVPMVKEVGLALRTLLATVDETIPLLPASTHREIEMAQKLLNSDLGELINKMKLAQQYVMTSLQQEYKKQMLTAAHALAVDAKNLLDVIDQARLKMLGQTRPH
Assay [4] relates to Fibrinogen (Alexa647-labelled). As to the kind of experiment: Alexa647-fibrinogen binding to printed small molecules – biochemical, small-molecule microarray, 635/667 nm fluorescence, artefact control for SMM control-protein annotation, profiling panel (AID 1131).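 Note: z-score merges 667 nm fluorescence with per-spot signal-to-noise over triplicate slides.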 The settings on record: fibrinogen-A647 binding fluorescence, higher = more signal.
The target in assay [5] is Follistatin (Homo sapiens) (UniProt P19883). The experiment in a line: FST protein binding to printed compounds – biochemical, small-molecule microarray, 635/667 nm fluorescence, primary screen (AID 1132). The settings on record: 635 nm fluorescence, higher = more signal.
Follistatin (Homo sapiens), sequence (P19883 whole entry, looked up): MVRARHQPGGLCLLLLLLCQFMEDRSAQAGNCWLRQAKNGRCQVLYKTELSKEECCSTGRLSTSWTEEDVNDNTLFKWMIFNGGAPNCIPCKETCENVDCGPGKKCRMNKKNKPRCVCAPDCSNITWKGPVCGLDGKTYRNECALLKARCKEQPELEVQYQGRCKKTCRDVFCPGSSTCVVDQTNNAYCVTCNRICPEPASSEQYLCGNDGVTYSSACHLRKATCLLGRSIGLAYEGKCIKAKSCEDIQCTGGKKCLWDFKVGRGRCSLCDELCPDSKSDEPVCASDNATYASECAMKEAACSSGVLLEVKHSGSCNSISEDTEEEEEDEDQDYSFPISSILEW
Assay [6] addresses Fibroblast growth factor 2 (Homo sapiens) (UniProt P09038). As to the kind of experiment: basic fibroblast growth factor binding to printed compounds – biochemical, small-molecule microarray, 635/667 nm fluorescence, primary screen (AID 1133). The settings on record: FGF2, fluorescence 635/667, higher = more signal.
A short description of assay [7]: JC-1 mitochondrial potential readout, lung cancer cells – cell-based, A549, JC-1 fluorescence, basal, 24 h, 100 nL, profiling panel (AID 1138).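 Note: A549 lung adenocarcinoma cells under basal conditions with no added stimulus; test concentration not given here.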 The settings on record: higher = more signal.
Assay [8] has as its system Lefty1. As to the kind of experiment: Lefty1 protein binding to printed compounds – biochemical, small-molecule microarray, 635/667 nm fluorescence, primary screen (AID 1139). The settings on record: fluorescence 635/667, higher = more signal.
Assay [9] deals with wheat germ agglutinin (Triticum aestivum), Alexa647-labelled. As to the kind of experiment: Alexa647-WGA lectin binding to printed small molecules – biochemical, small-molecule microarray, 635/667 nm fluorescence, artefact control for SMM control-protein annotation, profiling panel (AID 1140).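 Note: score merges 667 nm feature emission with signal to noise over triplicate slides.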 The conditions noted are these: WGA-A647 binding, 635 nm fluorescence, higher = more signal.

In assay [10] the target is Luciferin 4-monooxygenase (Photinus pyralis) (UniProt P08659). As to the kind of experiment: inhibition of purified Photinus pyralis luciferase – biochemical, luminescence, purified enzyme, 2006 set, primary screen (AID 1141).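 Note: cell-free assay with purified firefly luciferase at 100 ng per well in PBS; test concentration not given here.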 The conditions noted are these: purified firefly luciferase, SteadyGlo luminescence, 30 min; higher = more signal, called active from +8 up or from −8 down.
Luciferin 4-monooxygenase (Photinus pyralis), sequence (P08659 whole entry, looked up): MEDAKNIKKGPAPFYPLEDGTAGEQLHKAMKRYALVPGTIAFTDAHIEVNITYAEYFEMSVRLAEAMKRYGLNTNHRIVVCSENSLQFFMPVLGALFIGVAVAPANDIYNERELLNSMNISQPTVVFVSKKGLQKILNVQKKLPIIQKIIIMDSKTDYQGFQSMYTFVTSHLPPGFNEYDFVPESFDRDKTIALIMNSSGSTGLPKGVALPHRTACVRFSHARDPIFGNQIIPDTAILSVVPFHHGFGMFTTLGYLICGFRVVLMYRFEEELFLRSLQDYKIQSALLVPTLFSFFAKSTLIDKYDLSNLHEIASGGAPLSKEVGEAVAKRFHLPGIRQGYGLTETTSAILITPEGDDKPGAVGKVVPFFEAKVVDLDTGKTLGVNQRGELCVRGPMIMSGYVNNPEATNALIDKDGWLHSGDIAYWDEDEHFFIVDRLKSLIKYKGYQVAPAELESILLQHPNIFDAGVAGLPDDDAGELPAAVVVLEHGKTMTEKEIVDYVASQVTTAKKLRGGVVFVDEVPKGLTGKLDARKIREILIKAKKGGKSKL

For assay [11], the system named is Wnt5a (protein binding on small-molecule microarray). The experiment in a line: small molecules binding Wnt5a protein – biophysical, small-molecule microarray, 635/667 nm fluorescence, primary screen (AID 1142).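 Note: fluorescence read at 667 nm with signal to noise per printed feature.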 The conditions noted are these: 635 nm fluorescence, higher = more signal.
The nature of assay [12]: ATP-based viability of Huh7 replicon cells – cell-based, CellTiter-Glo luminescence, basal, 48 h, cytotoxicity control for HCV replication inhibitor project, primary screen (AID 1143).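 Note: Huh7 hepatoma cells carrying a hepatitis C replication reporter with no stimulus; test concentration not given here.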 The conditions noted are these: higher = more signal, called active from +8 up or from −8 down. A general note: Replicon systems follow genome replication, usually without infectious particles.

The nature of assay [13]: Pseudomonas biofilm growth suppression – PAO1 strain, BacTiter-Glo luminescence, LB-PBS, primary screen (AID 1144). The settings on record: P. aeruginosa PAO1 biofilm, 12 h, higher = more signal.
Assay [14] can be described thus: basal CRE-LacZ reporter activity in PC12 – cell-based, unstimulated, primary screen (AID 1145). The conditions noted are these: no forskolin, luminescence, 4.5 h, higher = more signal, called active from +8 up or from −8 down.
The nature of assay [15]: forskolin-driven CRE-LacZ activity in PC12 – cell-based, CRE-LacZ reporter, forskolin-stimulated, primary screen (AID 1146).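 Note: PC12 cells with 6xCRE LacZ reporter stimulated by forskolin 10 µM; beta-galactosidase reporter signal reflecting CREB driven transcription.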 The conditions noted are these: luminescence, 4.5 h, higher = more signal, called active from +8 up or from −8 down.
Assay [16] has as its target Streptavidin (Streptomyces avidinii) (UniProt P22629). As to the kind of experiment: compounds binding control protein streptavidin – biophysical, small-molecule microarray, 635/667 nm fluorescence, artefact control for SMM compound annotation, primary screen (AID 1147).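 Note: signal reflects streptavidin binding to arrayed compounds as a control protein.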 The conditions noted are these: higher = more signal.
The nature of assay [17]: probe aInhba binding on compound microarray – biochemical, small-molecule microarray, 635/667 nm fluorescence, primary screen (AID 1148).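 Note: score merges 667nm spot fluorescence with signal-to-noise for antibody binding to printed compounds.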 The settings on record: higher = more signal.
Assay [18] deals with Torsin-1A (Homo sapiens) (UniProt O14656). The experiment in a line: TOR1A wild-type binding on microarray – cell lysate, small-molecule microarray, lysate, 635/667 nm, primary screen (AID 1149). The conditions noted are these: COS7 hTOR1A-WT lysate, 635 nm fluorescence, higher = more signal.
Torsin-1A (Homo sapiens), sequence (O14656 whole entry, looked up): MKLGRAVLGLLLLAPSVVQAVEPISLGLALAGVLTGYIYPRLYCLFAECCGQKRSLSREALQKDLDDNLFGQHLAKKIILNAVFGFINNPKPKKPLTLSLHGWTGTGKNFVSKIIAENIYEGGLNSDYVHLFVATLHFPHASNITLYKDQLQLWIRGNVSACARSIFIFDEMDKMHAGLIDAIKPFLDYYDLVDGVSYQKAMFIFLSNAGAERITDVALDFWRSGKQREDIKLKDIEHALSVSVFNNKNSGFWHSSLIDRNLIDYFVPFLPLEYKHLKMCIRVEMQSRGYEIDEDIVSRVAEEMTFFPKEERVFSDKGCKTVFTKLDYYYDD
Assay [19] shares this target. As to the kind of experiment: torsin A mutant lysate binding on microarrays – cell lysate, small-molecule microarray, COS7 lysate, 635/667 nm fluorescence, primary screen (AID 1150).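 Note: score pools 667 nm emission and signal to noise measuring lysate protein binding.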 The conditions noted are these: COS7 hTOR1A mutant lysate, 635 nm fluorescence, higher = more signal.
The subject of assay [20] is Sonic hedgehog protein (Shh). The experiment in a line: Sonic hedgehog microarray binding compounds – biochemical, small-molecule microarray, 635/667 nm fluorescence, primary screen (AID 1151).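 Note: Shh protein binding to compounds spotted on small-molecule microarray slides; score combines spot fluorescence intensity with signal-to-noise across triplicate slides.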 The conditions noted are these: 635 nm fluorescence, higher = more signal.

Structures are written as SMILES. The source made the active and inactive calls. Unless noted, the rule behind the calls is not given here.

Fibroblast growth factor 2 (Homo sapiens), sequence (P09038 whole entry, looked up): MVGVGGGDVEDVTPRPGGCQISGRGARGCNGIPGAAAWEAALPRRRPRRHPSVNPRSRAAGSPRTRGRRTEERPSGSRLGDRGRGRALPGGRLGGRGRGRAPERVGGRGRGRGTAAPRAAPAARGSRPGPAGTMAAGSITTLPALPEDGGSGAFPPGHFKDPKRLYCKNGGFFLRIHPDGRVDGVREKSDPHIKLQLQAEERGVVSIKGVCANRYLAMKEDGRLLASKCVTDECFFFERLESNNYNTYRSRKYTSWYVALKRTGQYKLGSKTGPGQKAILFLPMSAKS
Streptavidin (Streptomyces avidinii), sequence (P22629 whole entry, looked up): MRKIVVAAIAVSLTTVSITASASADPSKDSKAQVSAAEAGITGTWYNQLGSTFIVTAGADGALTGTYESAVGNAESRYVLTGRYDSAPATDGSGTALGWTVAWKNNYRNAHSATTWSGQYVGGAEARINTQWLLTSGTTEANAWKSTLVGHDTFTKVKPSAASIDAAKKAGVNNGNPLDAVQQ

`[N-]=[N+]=NCc1ccccc1[C@@H]1OC(c2ccc(OCCCO)cc2)=N[C@]1(Cc1ccccc1)C(=O)NCCN1CCOCC1`: the composite z-score in [1] was found to be 1.16; in assay [2] it was 1.18; in assay [3], 0.533; in assay [4] it was 0.514; in assay [5], 1.31; in assay [6], 0.41. Also, the composite z-score was -0.0059 in [8]; 0.721 in [9]; 0.629 in assay [11]; 0.686 in assay [16]; 0.386 in assay [17]; 0.0739 in assay [18]. Further, the composite z-score in assay [19] was determined as 0.818; in assay [20] it was 0.0392. Moreover, the z-score in [7] is 2.27; in [10] it was -1.94 (inactive); in [12], -2.31 (inactive); in assay [13], 0.0636 (inactive); in [14], 2.76 (inactive); in assay [15], -0.808 (inactive).
Consider `COCCOC(=O)N1C(=O)[C@@]2(c3cc(C#CCNC(N)=O)ccc31)[C@H](c1ccc(O)cc1)N1[C@H](c3ccccc3)[C@H](c3ccccc3)OC(=O)[C@H]1[C@@H]2C(=O)N1CCN(c2ncccn2)CC1`, for which the composite z-score was 1.22 in assay [1]; 1.2 in assay [2]; 0.634 in assay [3]; 0.865 in [4]; 0.902 in [5]; 0.671 in [6]. For the same compound, the composite z-score in assay [8] is 0.707; in assay [9] it was 0.991; in assay [11], 0.0474; in assay [16], 0.374; in assay [17], -0.0898; in assay [18], 0.652. In addition, the composite z-score in assay [19] worked out at 0.747; in assay [20], 0.905. Moreover, the z-score was -1.91 in assay [7]; -0.391 (inactive) in [10]; 0.259 (inactive) in [12]; -0.648 (inactive) in [13]; -0.589 (inactive) in assay [14]; -0.249 (inactive) in assay [15].
`COC(=O)C(CC#Cc1ccc2c(c1)[C@]1(C(=O)N2)[C@H](c2ccc(OCCO)cc2)N2[C@H](c3ccccc3)[C@H](c3ccccc3)OC(=O)[C@H]2[C@@H]1C(=O)N1CCN(c2ncccn2)CC1)C(=O)OC`: the composite z-score in assay [1] was 1.92; in [2] it was 1.21; in assay [3], -0.528; in assay [4] it was 0.993; in [5], 1.37; in [6] it was 1.35. Moreover, the composite z-score in assay [8] was 0.857; in assay [9] it was 1.04; in [11], 0.419; in assay [16] it was 0.862; in [17] it was 0.306; in [18], 0.272. Further, the composite z-score in assay [19] was found to be 0.666; in assay [20], 1.2. Further, the z-score in [7] is -1.56; in assay [10], -0.195 (inactive); in assay [12] it was -0.339 (inactive); in [13], -0.961 (inactive); in [14] it was -0.554 (inactive); in assay [15], 1.27 (inactive).
With `C=C(/C(=C/C[C@@H](OC(C)=O)c1ccc(OCCO)cc1)c1cc(C(=O)OC)ccc1OC)C(C)C`, the composite z-score worked out at 1.81 in assay [1]; 0.999 in assay [2]; 0.211 in assay [3]; 0.665 in assay [4]; 0.776 in assay [5]; 1.11 in assay [6]. For the same compound, the composite z-score in [8] was 1.36; in assay [9], 0.85; in assay [11], -0.0426; in [16], -0.124; in assay [17], 0.167; in assay [18] it was 0.856. For the same compound, the results for the composite z-score in assay [19] and in assay [20] were 0.693 and 1.41, respectively. Also, the z-score was 0.471 in assay [7]; -0.6 (inactive) in assay [10]; -2.02 (inactive) in [12]; 1.03 (inactive) in assay [13]; 3.85 (inactive) in [14]; -0.27 (inactive) in assay [15].
`CCCCCCCCCCC(O)C1C=CC2C(=O)N(c3ccccc3)C(=O)C2N1Nc1ccccc1F` (stereo not given): the composite z-score in assay [1] was 0.0112; in assay [2], 0.399; in assay [3] it was 0.674; in assay [4] it was 0.415; in [5], -0.348; in [6], -0.591. For the same compound, the composite z-score was -0.833 in assay [8]; 0.472 in assay [9]; -0.13 in assay [11]; 0.282 in [16]; 0.0074 in assay [17]; -0.35 in assay [18]. Also, the composite z-score in assay [19] was -0.524; in assay [20], -0.992. Further, the z-score is -0.127 in assay [7]; 0.422 (inactive) in [10]; 0.325 (inactive) in assay [12]; -0.425 (inactive) in assay [13]; -1.09 (inactive) in assay [14]; 0.476 (inactive) in [15].

For the origin of these results see PubChem BioAssay.
